Common to all, as to design: scale not given: direction of the effect not stated beside the values
Assay [1] addresses Protein translocase subunit SecA (Escherichia coli (strain K12)) (UniProt P10408). The experiment in a line: Assay to Identify E. coli SecA ATPase Inhibitors. It is filed as functional. The conditions noted are these: 30 µM.
Assay [2] has as its target T1, Ubiquitin-activating enzyme e1, putative (Leishmania donovani (strain BPK282A1)) (UniProt E9BSI1).
T1 sequence (whole entry): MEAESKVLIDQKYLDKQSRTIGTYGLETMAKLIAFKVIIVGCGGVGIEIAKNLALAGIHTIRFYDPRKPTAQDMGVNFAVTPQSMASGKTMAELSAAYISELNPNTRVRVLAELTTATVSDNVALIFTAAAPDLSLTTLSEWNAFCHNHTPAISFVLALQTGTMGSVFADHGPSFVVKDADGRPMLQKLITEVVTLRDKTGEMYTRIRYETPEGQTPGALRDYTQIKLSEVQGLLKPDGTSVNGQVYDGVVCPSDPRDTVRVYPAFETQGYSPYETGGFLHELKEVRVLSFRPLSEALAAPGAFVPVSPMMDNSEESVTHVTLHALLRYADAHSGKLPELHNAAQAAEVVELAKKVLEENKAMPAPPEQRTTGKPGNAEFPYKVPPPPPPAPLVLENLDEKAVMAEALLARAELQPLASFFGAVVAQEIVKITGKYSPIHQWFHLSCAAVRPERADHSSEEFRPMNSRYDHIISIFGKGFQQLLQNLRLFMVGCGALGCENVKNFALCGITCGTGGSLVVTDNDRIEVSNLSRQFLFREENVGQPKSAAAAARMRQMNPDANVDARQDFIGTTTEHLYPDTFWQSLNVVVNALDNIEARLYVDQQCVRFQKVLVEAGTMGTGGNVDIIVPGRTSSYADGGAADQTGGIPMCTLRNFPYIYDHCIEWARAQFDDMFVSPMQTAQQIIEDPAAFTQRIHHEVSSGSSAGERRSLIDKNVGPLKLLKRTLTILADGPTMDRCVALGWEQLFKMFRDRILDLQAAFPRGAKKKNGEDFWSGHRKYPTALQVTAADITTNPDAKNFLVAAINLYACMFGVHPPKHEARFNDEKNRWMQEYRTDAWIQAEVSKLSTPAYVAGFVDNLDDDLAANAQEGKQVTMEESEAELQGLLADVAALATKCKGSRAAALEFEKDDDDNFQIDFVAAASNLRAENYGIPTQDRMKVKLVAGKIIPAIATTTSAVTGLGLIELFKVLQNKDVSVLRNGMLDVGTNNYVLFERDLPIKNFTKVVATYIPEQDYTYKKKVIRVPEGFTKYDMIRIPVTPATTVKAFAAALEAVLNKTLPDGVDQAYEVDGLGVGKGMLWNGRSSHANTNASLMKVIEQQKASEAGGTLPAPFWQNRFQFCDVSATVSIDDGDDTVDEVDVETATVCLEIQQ
The experiment in a line: Leishmania donovani Ubiquitin Activating Enzyme (LdE1). It is filed as functional. The conditions noted are these: 30 µM.

Assay [3] has as its target AMP-activated protein kinase, AMPK (Homo sapiens) (UniProt P54646+O43741+P54619+Q9UGJ0+Q9Y478+Q13131+Q9UGI9). The experiment in a line: AMP-dependent Kinase enzyme assay. An in vitro enzyme assay that detects ADP turnover that is directly proportional to AMPK activity. This uses naive AMPK that is activated during the assay with MK-8722. It is filed as functional. As to conditions: 30 µM.

The target in assay [4] is Sialic acid-binding Ig-like lectin 9 (Homo sapiens) (UniProt Q9Y336). The experiment in a line: Hs-Siglec9 ALPHAscreen SOP 20170721. The conditions noted are these: 10 µM.
The subject of a further assay is Trypanosoma cruzi. The assay can be described thus: Trypanosoma cruzi phosphomannomutase and mannose-1-phosphate guanylyltransferase assay. It is filed as functional. The conditions noted are these: 10 µM.
The target in assay [5] is T2, Arginase-2, mitochondrial (Homo sapiens) (UniProt P78540).
T2 sequence (whole entry): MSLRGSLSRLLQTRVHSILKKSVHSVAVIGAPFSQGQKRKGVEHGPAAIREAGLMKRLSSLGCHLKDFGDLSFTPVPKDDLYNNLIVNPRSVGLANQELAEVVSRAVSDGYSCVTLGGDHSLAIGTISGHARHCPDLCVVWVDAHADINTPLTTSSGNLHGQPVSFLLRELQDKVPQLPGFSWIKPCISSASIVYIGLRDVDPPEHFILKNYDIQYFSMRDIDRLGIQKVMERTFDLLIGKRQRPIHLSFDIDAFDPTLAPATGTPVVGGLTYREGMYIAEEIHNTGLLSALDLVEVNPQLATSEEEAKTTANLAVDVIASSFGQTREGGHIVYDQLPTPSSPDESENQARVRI
The experiment in a line: in vitro enzyme assay to detect the production of urea directly proportional to the activity of Arginase II. Also: in the data most compounds retested in dose-response had high values. It is filed as functional. The conditions noted are these: 33.3 µM.

The target of assay [6] is T3, Proteasome subunit beta (Trypanosoma cruzi) (UniProt O96673).
T3 sequence (whole entry): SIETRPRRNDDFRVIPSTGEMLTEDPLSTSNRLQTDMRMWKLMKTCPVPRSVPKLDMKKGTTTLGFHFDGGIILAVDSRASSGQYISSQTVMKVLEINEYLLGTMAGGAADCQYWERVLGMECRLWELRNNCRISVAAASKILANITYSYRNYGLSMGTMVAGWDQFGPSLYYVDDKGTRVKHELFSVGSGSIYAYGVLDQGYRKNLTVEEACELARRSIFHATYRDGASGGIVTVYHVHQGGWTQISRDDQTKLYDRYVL
The assay can be described thus: Trypanosoma cruzi proteasome chymotrypsin-like activity (TcProtChymo) assay. Also: in the data most compounds retested in dose-response had high values. It is filed as functional. As to conditions: 9.37 µM.

The species named for another assay is Homo sapiens. The experiment in a line: To identify inhibition of the IFN signalling (Jak-Stat) pathway via expression of an eGFP reporter gene under the control of an IFN-stimulated response element (ISRE) containing MxA promoter. As to conditions: 30 µM. It is filed as functional. (In general: Reporter assays use an easily measured gene product as a stand-in for the process of interest.)

Assay [7] addresses T4, Tyrosyl-tRNA synthetase, putative (Trypanosoma cruzi (strain CL Brener)) (UniProt Q4DSP6).
T4 sequence (whole entry): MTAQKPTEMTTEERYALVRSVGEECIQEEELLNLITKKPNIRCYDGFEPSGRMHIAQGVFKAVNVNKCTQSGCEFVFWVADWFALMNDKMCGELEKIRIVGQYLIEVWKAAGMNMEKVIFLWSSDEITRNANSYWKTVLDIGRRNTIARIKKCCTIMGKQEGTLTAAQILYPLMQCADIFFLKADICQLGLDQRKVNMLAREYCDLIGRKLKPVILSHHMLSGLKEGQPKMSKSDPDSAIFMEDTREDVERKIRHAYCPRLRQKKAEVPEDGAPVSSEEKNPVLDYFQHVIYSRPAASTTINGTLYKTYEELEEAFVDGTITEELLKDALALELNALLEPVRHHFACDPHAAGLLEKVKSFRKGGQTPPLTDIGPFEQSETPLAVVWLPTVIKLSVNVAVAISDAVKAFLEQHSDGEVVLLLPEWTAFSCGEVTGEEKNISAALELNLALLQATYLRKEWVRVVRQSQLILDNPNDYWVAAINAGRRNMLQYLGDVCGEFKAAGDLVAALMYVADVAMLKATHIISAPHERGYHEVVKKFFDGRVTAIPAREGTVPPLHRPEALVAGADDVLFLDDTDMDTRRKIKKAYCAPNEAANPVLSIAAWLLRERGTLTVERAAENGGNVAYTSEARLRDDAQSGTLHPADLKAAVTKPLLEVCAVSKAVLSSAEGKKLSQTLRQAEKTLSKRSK
The experiment in a line: Trypanosoma cruzi tyrosyl tRNA synthetase (TcYRS) _High Tyrosine SOP. Also: in the data most compounds retested in dose-response had high values. It is filed as functional. The conditions noted are these: 30 µM.

Assay [8] concerns the target T4, Tyrosyl-tRNA synthetase, putative (Trypanosoma cruzi (strain CL Brener)). The assay can be described thus: Trypanosoma cruzi tyrosyl tRNA synthetase (TcYRS) SOP. It is filed as functional. The conditions noted are these: 30 µM.
The target in assay [9] is Chromo domain-containing protein 1 (Saccharomyces cerevisiae (strain ATCC 204508 / S288c) (Baker's yeast)) (UniProt P32657). The assay can be described thus: ScCHD-1 Enzyme Inhibition Assay. Also: in the data most compounds retested in dose-response had high values. It is filed as functional. The conditions noted are these: 30 µM.

For some of these results: Potency and affinity values are given separately.

Protein translocase subunit SecA (Escherichia coli (strain K12)), sequence (P10408 whole entry): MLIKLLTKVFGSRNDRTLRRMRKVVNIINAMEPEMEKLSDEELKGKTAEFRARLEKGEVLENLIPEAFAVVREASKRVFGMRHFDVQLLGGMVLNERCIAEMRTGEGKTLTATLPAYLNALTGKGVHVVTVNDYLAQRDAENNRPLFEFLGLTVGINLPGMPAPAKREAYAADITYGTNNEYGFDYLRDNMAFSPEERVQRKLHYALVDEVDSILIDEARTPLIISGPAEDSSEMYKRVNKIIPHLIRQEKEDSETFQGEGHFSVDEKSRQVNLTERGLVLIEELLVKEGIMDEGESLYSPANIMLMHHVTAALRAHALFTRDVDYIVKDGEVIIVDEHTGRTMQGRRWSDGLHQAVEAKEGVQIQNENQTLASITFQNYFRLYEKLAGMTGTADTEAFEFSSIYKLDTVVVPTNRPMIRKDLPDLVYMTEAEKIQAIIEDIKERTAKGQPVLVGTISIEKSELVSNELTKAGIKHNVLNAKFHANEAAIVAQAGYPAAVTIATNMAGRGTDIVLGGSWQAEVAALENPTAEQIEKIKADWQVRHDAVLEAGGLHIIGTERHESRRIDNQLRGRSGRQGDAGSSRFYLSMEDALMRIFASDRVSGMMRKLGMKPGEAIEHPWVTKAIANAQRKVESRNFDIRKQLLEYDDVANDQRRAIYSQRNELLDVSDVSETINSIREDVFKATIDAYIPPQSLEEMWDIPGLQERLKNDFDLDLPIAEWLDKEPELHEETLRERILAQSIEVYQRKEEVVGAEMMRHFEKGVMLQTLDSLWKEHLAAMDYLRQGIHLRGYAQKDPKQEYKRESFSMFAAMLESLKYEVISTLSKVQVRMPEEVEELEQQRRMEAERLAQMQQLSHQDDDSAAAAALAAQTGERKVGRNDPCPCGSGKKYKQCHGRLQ
Sialic acid-binding Ig-like lectin 9 (Homo sapiens), sequence (Q9Y336 whole entry): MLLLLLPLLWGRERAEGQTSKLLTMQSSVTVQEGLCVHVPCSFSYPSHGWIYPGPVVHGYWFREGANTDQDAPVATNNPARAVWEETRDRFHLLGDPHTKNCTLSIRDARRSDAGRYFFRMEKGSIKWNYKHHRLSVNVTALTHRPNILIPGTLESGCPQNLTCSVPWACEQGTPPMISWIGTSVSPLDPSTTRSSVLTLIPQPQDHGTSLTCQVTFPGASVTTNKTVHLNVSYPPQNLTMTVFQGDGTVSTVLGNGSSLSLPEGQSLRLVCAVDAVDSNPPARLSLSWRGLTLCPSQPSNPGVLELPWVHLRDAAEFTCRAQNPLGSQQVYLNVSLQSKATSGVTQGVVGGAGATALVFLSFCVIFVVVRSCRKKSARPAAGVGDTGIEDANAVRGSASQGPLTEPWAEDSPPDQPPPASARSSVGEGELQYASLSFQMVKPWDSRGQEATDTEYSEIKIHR
Chromo domain-containing protein 1 (Saccharomyces cerevisiae (strain ATCC 204508 / S288c) (Baker's yeast)), sequence (P32657 whole entry, the tested form may be a part): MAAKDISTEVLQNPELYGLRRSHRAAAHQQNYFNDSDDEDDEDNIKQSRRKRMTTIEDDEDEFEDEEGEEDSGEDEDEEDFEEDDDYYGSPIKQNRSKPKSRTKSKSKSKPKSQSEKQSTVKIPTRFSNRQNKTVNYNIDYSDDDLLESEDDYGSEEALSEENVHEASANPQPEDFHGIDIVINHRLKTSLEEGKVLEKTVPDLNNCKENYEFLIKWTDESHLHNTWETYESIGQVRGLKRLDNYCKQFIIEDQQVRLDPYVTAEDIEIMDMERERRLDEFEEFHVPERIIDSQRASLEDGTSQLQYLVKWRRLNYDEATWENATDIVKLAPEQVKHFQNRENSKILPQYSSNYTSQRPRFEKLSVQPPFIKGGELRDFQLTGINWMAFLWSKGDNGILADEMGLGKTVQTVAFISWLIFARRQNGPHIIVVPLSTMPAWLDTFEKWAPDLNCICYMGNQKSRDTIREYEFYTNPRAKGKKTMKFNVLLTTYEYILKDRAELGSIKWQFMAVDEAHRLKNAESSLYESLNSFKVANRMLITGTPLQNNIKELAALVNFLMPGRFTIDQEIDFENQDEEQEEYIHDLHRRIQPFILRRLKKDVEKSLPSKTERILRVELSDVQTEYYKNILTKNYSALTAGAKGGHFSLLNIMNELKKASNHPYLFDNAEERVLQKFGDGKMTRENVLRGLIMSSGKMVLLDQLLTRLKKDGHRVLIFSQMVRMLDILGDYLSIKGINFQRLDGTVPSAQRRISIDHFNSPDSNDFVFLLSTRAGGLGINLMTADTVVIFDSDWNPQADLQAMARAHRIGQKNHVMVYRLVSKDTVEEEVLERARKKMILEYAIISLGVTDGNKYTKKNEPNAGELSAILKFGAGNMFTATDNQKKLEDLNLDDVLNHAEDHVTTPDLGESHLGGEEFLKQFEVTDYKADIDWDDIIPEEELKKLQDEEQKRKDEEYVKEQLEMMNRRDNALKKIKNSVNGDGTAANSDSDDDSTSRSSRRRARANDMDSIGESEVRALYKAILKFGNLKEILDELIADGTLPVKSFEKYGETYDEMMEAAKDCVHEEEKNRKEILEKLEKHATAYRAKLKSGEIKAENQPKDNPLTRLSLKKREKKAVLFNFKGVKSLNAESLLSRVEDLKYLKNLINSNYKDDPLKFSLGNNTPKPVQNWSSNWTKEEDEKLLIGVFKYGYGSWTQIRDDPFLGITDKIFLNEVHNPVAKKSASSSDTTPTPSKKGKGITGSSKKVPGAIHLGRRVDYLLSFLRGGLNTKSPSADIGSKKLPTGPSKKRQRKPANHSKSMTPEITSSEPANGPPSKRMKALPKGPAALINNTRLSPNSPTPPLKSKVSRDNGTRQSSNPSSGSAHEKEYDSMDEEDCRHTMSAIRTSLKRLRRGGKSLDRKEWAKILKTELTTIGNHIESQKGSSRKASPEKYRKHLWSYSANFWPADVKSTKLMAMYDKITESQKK

For the compound `COc1ncccc1NC(=O)C1CC(=O)N(Cc2ccccn2)C1` (stereo unspecified), the Percent Effect was -1.71% in assay [1]; 10.5% in assay [2]; 4.85% in [3]; -1.28% in [4]; -4.97% in the assay on Trypanosoma cruzi; -2.37% in assay [5]. Moreover, the Percent Effect in assay [6] is 22.3%; in the assay filed under Homo sapiens it was -2.21%; in assay [7] it was 4.25%; in [8], 13%; in [9], -2.98%.

As to `CN(Cc1ccco1)Cc1ccccc1CNC(=O)c1ccncc1`, the Percent Effect in [1] is -4.48%; in [2] it was 5.41%; in assay [3], 13.1%; in [4], 4.84%; with Trypanosoma cruzi, 0.386%; in [5] it was 0%. Moreover, the Percent Effect in assay [6] is 12.8%; in the assay filed under Homo sapiens, -3.63%; in assay [7] it was 2.65%; in [8], 4.88%; in assay [9] it was -2.3%.

Take `COCC1c2c(cnn2C)CCN1Cc1ccc(F)cc1` (stereo unspecified): the Percent Effect is -4.38% in [1]; -2.7% in [2]; 1.18% in assay [3]; -3.56% in assay [4]; -2.93% in the assay with Trypanosoma cruzi; 1.25% in assay [5]. In addition, the Percent Effect in assay [6] was 5.66%; in the assay listed under Homo sapiens, -1.22%; in assay [7], 5.94%; in assay [8], 8.54%; in assay [9] it was 2.82%.

As for `Cc1nn(C)c2sc(C(=O)N3CCCC(n4ccnc4C)C3)cc12` (stereo unspecified), the Percent Effect was -3.87% in assay [1]; 7.89% in assay [2]; 3.55% in assay [3]; 2.66% in [4]; 2.82% in the assay on Trypanosoma cruzi; -5.92% in [5]. Moreover, the Percent Effect in assay [6] is 8.92%; in the assay listed under Homo sapiens, 24.3%; in assay [7], 4.25%; in assay [8], 5.2%; in [9], -4.45%.

Consider `Cc1nn(C)c(C)c1C1COCCN1C(=O)c1ccccc1` (stereo unspecified), for which the Percent Effect in assay [1] was -2.83%; in [2] it was 5.2%; in [3], -2.73%; in assay [4], 2.06%; in the assay with Trypanosoma cruzi it was 6.74%; in assay [5], 3.2%. Besides, the Percent Effect was -1.01% in [6]; 7.76% in the assay filed under Homo sapiens; 2.91% in [7]; 12.2% in assay [8]; 11.3% in [9].

Regarding `Cc1cc(C(=O)N2CC[C@H](OCC3CC3)[C@@H]2Cc2cccnc2)no1`, the Percent Effect was -2.54% in assay [1]; 0% in assay [2]; 0.886% in assay [3]; -3.88% in [4]; 0.772% in the assay on Trypanosoma cruzi; -36.4% in assay [5]. For the same compound, the Percent Effect in assay [6] is 4.79%; in the assay filed under Homo sapiens it was -3.71%; in assay [7], -1.04%; in assay [8], -2.5%; in [9] it was -5.62%.

`Cc1cc(F)cc(S(=O)(=O)NCCCN2CCC(O)CC2)c1`: the Percent Effect is 1.42% in assay [1]; 15.6% in assay [2]; 0.172% in assay [3]; 0.431% in assay [4]; -0.688% in the assay on Trypanosoma cruzi; 5.52% in assay [5]. The Percent Effect in [6] was found to be 14.6%; in the assay filed under Homo sapiens, 10.8%; in assay [7] it was 7.53%; in [8], 23.5%; in [9], 1.36%.

Consider `COc1ccccc1OCc1cc(C(=O)N2CC=CC2C(C)C)n[nH]1` (stereo unspecified), for which the Percent Effect in assay [1] is 0.254%; in [2] it was 1.39%; in [3], -2.81%; in assay [4], 9.42%; with Trypanosoma cruzi it was 2.82%; in assay [5] it was 8.83%. For the same compound, the Percent Effect is 11.9% in assay [6]; -13.9% in the assay listed under Homo sapiens; 5.26% in [7]; 7.69% in assay [8]; -2.27% in assay [9].

Take `C[C@@H]1CN(C(=O)c2ccc(C#N)nc2)CC[C@@]1(O)C1CCOCC1`: the Percent Effect in assay [1] was -2.31%; in assay [2], 5.41%; in assay [3], -1.11%; in assay [4], 17.6%; with Trypanosoma cruzi, 6.18%; in [5], 10.5%. Besides, the Percent Effect was 3.45% in assay [6]; 14.3% in the assay filed under Homo sapiens; 5.82% in [7]; 9.76% in [8]; -1.75% in assay [9].

In the case of `Cc1nccc(CNC(=O)NCCOc2ccc(F)c(F)c2)n1`, the Percent Effect in assay [1] is -4.87%; in assay [2] it was 0%; in assay [3], -0.557%; in assay [4], 27.5%; with Trypanosoma cruzi it was 4.25%; in [5], -1.43%. Also, the Percent Effect was 14.8% in assay [6]; 8.46% in the assay listed under Homo sapiens; 4.76% in [7]; 9.76% in assay [8]; -9.47% in [9].

Take `N#Cc1ccc(CNCC(C(=O)N2CCOCC2)c2ccccc2)cc1` (stereo unspecified): the Percent Effect was -2.65% in assay [1]; 10.4% in assay [2]; -4.88% in [3]; 7.63% in assay [4]; 2.06% in the assay with Trypanosoma cruzi; -75.9% in assay [5]. For the same compound, the Percent Effect was 4.16% in assay [6]; -2.22% in the assay listed under Homo sapiens; 4.3% in assay [7]; 13.6% in assay [8]; -3.12% in [9].

(Values after ChEMBL document CHEMBL3988442, “University of Dundee, Small-Polar-MMV Screening Library” (2021).)
